# ± gives the standard deviation.
# Tested on: RAW-Dual (murine macrophage reporter line)
# Assay: IRF reporter (Lucia luciferase) activity fold change vs agonist alone; higher = enhanced IRF activity
# Conditions: modulator concentration 10 µM; agonist: MPLA […]
# In short: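 Compound reached 10 μM final in each well by pin transfer, onto RAW-Dual murine macrophage reporter cells seeded at 50 000 per well in 384-well plates. After 1 hour at 37 °C, the cells were stimulated overnight with a PRR agonist. SEAP in the supernatant was read with QUANTI-Blue at 620 nm absorbance for NF-κB, and Lucia luciferase was read with QUANTI-Luc luminescence for IRF. Each signal was turned into fold change against the mean agonist-only control on the same plate, and two replicate plates were averaged with propagated errors.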
row,Structure (SMILES),IRF reporter
1,Cc1nc2sccn2c(=O)c1CCN1CCC(=C(c2ccc(F)cc2)c2ccc(F)cc2)CC1,1.01 ± 0.15
2,Cn1cnc([N+](=O)[O-])c1Sc1ncnc2nc[nH]c12,0.986 ± 0.23
3,CNC(=O)c1ccc2cc(C3(O)CCn4cncc43)ccc2c1 (stereo not given),0.945 ± 0.17
4,CCOC(=O)CN1CCOCCOCCN(CC(=O)OCC)CCOCCOCC1,1.02 ± 0.1
5,CCN(CC)CCNC(=O)c1c(C)[nH]c(/C=C2\C(=O)Nc3ccc(F)cc32)c1C.O=C(O)C[C@H](O)C(=O)O,0.0544 ± 0.016
6,Cc1cc(C)n(CC2CCN(Cc3ccc(Br)cc3)CC2)n1,1.27 ± 0.39
7,O=C(NC(=S)Nc1ccc2[nH]c(=O)[nH]c2c1)c1ccc(F)cc1,1.05 ± 0.16
8,C=C1CCC(NS(=O)(=O)c2ccc(-c3coc(C)n3)cc2)CC1,1.2 ± 0.17
9,CC(=O)N1CCN(C(=O)Cn2cnc(-c3ccc(C)cc3)cc2=O)CC1,1.18 ± 0.45
10,Cc1[nH]c(=O)c(C#N)cc1-c1ccncc1,1.34 ± 0.2
11,O=C(NCCOc1cccc2ccccc12)Nc1cc(F)c(F)cc1Cl,0.878 ± 0.24
12,Cc1cc(C)n(CCCN2C(=O)c3cccc4cccc(c34)C2=O)n1,1.14 ± 0.088
13,CC(C)(C)C(O)/C=C/c1ccc2c(c1)OCO2 (stereo not given),1.01 ± 0.17
14,CN(C)c1ccc(O)c2c1C[C@H]1C[C@H]3[C@H](N(C)C)C(O)=C(C(N)=O)C(=O)[C@@]3(O)C(O)=C1C2=O.Cl,1.09 ± 0.17
15,CN(C)c1ccc(C=C2C(=O)C(=O)c3ccccc32)cc1Br,1 ± 0.16
16,Cc1cccc(C)c1NC(=O)CC(C)c1ccccc1 (stereo not given),1.17 ± 0.33
17,Cc1cc(CCNC(=O)c2cc3ccccc3s2)nn1C,0.993 ± 0.16
18,CCSc1nc(-c2cccs2)cc(C(F)(F)F)c1C#N,1.9 ± 0.25
19,CCN(CC)c1ccc(C=C(C#N)c2n[nH]c(N)c2C#N)c(OC)c1,1.18 ± 0.15
20,Cc1ncsc1C(=O)NC1CCC(F)(F)CC1,1 ± 0.1

row,Structure (SMILES),IRF reporter
1,Nc1ccccc1NC(=O)c1ccc(CNC(=O)OCc2cccnc2)cc1,0.298 ± 0.029
2,COc1cc(=O)n(C)cc1C(=O)Nc1cccnc1,0.915 ± 0.25
3,CC1=C(C(=O)N2CCOCC2)C(c2cccs2)NC(=O)N1 (stereo not given),1.17 ± 0.14
4,CCCCNc1ccc(C(=O)OCCN(C)C)cc1.Cl,1.09 ± 0.086
5,CC(O)(CNC(=O)NCc1ccc(F)cc1)c1ccc(-c2ccccc2)cc1 (stereo not given),1.62 ± 0.14
6,O=C(Nc1ccc(S(=O)(=O)Nc2nccs2)cc1)c1c(F)cccc1F,1.14 ± 0.1
7,Cc1ccc(Cn2c(N)nc3ccccc32)cc1,1.37 ± 0.14
8,Cc1ccc(Sc2c(C)nn(-c3ccccc3)c2OC(=O)C(C)(C)C)cc1,1.03 ± 0.19
9,Oc1c(Cl)cc(Cl)cc1C=Nc1cc(Cl)cc(Cl)c1,1.09 ± 0.14
10,CC(=O)Nc1ccc(O)cc1 [Prestw-868],1.03 ± 0.14
11,Cc1onc(-c2ccccc2)c1-c1ccc(S(N)(=O)=O)cc1,0.898 ± 0.11
12,Ic1cccc(Cn2nnc(-c3ccccc3)n2)c1,1.51 ± 0.18
13,COC(=O)C1C(=O)CC(C)(O)C(C(=O)OC)C1c1ccc2c(c1)OCO2 (stereo not given),1.14 ± 0.11
14,CCCCSc1nnc2c(n1)OC(c1cccc(C)n1)Nc1ccc(Br)cc1-2 (stereo not given),0.921 ± 0.11
15,CC(=O)Oc1cc2c(s1)CCN(C(C(=O)C1CC1)c1ccccc1F)C2.Cl (stereo not given),0.998 ± 0.12
16,CCN(CC)c1ccc(NC(=O)C(C)(C)C)cc1,1.36 ± 0.25
17,COC(=O)c1cc(Br)ccc1NC(=O)c1ccccc1,1.19 ± 0.21
18,CCCCc1oc2ccc(NS(C)(=O)=O)cc2c1C(=O)c1ccc(OCCCN(CCCC)CCCC)cc1.Cl,1.27 ± 0.18
19,CCC1OC(=O)C(C)C(OC2CC(C)(OC)C(O)C(C)O2)C(C)C(OC2OC(C)CC(N(C)C)C2O)C(C)(O)CC(C)CN(C)C(C)C(O)C1(C)O (stereo not given),0.952 ± 0.088
20,O=C1OCCN1C1CCN(C(=O)C2(c3ccc(F)cc3)CC2)C1 (stereo not given),1.45 ± 0.51

# Tested on: RAW-Dual (murine macrophage reporter line)
# Assay: viability score (confluency relative to resting cells, overnight) (fraction); higher = more viable, active = viable (0.7 or more)
# Conditions: modulator concentration 10 µM
# In short: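 RAW-Dual macrophages in 384-well plates were incubated overnight with compound, final concentration 10 μM. Confluency images from IncuCyte were processed in IncuCyte software into two masks covering all imaged wells. The viability score is each well's confluency relative to resting cells, and a compound met the cutoff when both masks exceeded 70% of resting cells.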
row,Structure (SMILES),viability score
1,Cc1nc2sccn2c(=O)c1CCN1CCC(=C(c2ccc(F)cc2)c2ccc(F)cc2)CC1,1 (active)
2,Cn1cnc([N+](=O)[O-])c1Sc1ncnc2nc[nH]c12,0.983 (active)
3,CNC(=O)c1ccc2cc(C3(O)CCn4cncc43)ccc2c1 (stereo not given),0.995 (active)
4,CCOC(=O)CN1CCOCCOCCN(CC(=O)OCC)CCOCCOCC1,1.01 (active)
5,CCN(CC)CCNC(=O)c1c(C)[nH]c(/C=C2\C(=O)Nc3ccc(F)cc32)c1C.O=C(O)C[C@H](O)C(=O)O,0.117 (inactive)
6,Cc1cc(C)n(CC2CCN(Cc3ccc(Br)cc3)CC2)n1,0.626 (inactive)
7,O=C(NC(=S)Nc1ccc2[nH]c(=O)[nH]c2c1)c1ccc(F)cc1,1.01 (active)
8,C=C1CCC(NS(=O)(=O)c2ccc(-c3coc(C)n3)cc2)CC1,0.834 (active)
9,CC(=O)N1CCN(C(=O)Cn2cnc(-c3ccc(C)cc3)cc2=O)CC1,0.964 (active)
10,Cc1[nH]c(=O)c(C#N)cc1-c1ccncc1,0.99 (active)
11,O=C(NCCOc1cccc2ccccc12)Nc1cc(F)c(F)cc1Cl,1.01 (active)
12,Cc1cc(C)n(CCCN2C(=O)c3cccc4cccc(c34)C2=O)n1,1.01 (active)
13,CC(C)(C)C(O)/C=C/c1ccc2c(c1)OCO2 (stereo not given),0.819 (active)
14,CN(C)c1ccc(O)c2c1C[C@H]1C[C@H]3[C@H](N(C)C)C(O)=C(C(N)=O)C(=O)[C@@]3(O)C(O)=C1C2=O.Cl,0.999 (active)
15,CN(C)c1ccc(C=C2C(=O)C(=O)c3ccccc32)cc1Br,1 (active)
16,Cc1cccc(C)c1NC(=O)CC(C)c1ccccc1 (stereo not given),0.915 (active)
17,Cc1cc(CCNC(=O)c2cc3ccccc3s2)nn1C,0.997 (active)
18,CCSc1nc(-c2cccs2)cc(C(F)(F)F)c1C#N,0.999 (active)
19,CCN(CC)c1ccc(C=C(C#N)c2n[nH]c(N)c2C#N)c(OC)c1,1.02 (active)
20,Cc1ncsc1C(=O)NC1CCC(F)(F)CC1,0.999 (active)

row,Structure (SMILES),viability score
1,Nc1ccccc1NC(=O)c1ccc(CNC(=O)OCc2cccnc2)cc1,0.913 (active)
2,COc1cc(=O)n(C)cc1C(=O)Nc1cccnc1,0.967 (active)
3,CC1=C(C(=O)N2CCOCC2)C(c2cccs2)NC(=O)N1 (stereo not given),0.986 (active)
4,CCCCNc1ccc(C(=O)OCCN(C)C)cc1.Cl,1.01 (active)
5,CC(O)(CNC(=O)NCc1ccc(F)cc1)c1ccc(-c2ccccc2)cc1 (stereo not given),0.966 (active)
6,O=C(Nc1ccc(S(=O)(=O)Nc2nccs2)cc1)c1c(F)cccc1F,1.01 (active)
7,Cc1ccc(Cn2c(N)nc3ccccc32)cc1,0.702 (active)
8,Cc1ccc(Sc2c(C)nn(-c3ccccc3)c2OC(=O)C(C)(C)C)cc1,0.963 (active)
9,Oc1c(Cl)cc(Cl)cc1C=Nc1cc(Cl)cc(Cl)c1,0.734 (active)
10,CC(=O)Nc1ccc(O)cc1 [Prestw-868],0.998 (active)
11,Cc1onc(-c2ccccc2)c1-c1ccc(S(N)(=O)=O)cc1,0.98 (active)
12,Ic1cccc(Cn2nnc(-c3ccccc3)n2)c1,1.01 (active)
13,COC(=O)C1C(=O)CC(C)(O)C(C(=O)OC)C1c1ccc2c(c1)OCO2 (stereo not given),0.989 (active)
14,CCCCSc1nnc2c(n1)OC(c1cccc(C)n1)Nc1ccc(Br)cc1-2 (stereo not given),1 (active)
15,CC(=O)Oc1cc2c(s1)CCN(C(C(=O)C1CC1)c1ccccc1F)C2.Cl (stereo not given),0.983 (active)
16,CCN(CC)c1ccc(NC(=O)C(C)(C)C)cc1,1.04 (active)
17,COC(=O)c1cc(Br)ccc1NC(=O)c1ccccc1,0.99 (active)
18,CCCCc1oc2ccc(NS(C)(=O)=O)cc2c1C(=O)c1ccc(OCCCN(CCCC)CCCC)cc1.Cl,0.29 (inactive)
19,CCC1OC(=O)C(C)C(OC2CC(C)(OC)C(O)C(C)O2)C(C)C(OC2OC(C)CC(N(C)C)C2O)C(C)(O)CC(C)CN(C)C(C)C(O)C1(C)O (stereo not given),0.998 (active)
20,O=C1OCCN1C1CCN(C(=O)C2(c3ccc(F)cc3)CC2)C1 (stereo not given),0.951 (active)
